Bioassay records: PubChem, National Center for Advancing Translational Sciences (NCATS)
FUS suppressor: FUS proteinopathy suppression in yeast. S. cerevisiae FUS-expressing, growth rescue, OD600, 24 h. Potency, µM (top dose mostly 76.6 µM), actives largely listed as activators. 390,000 compounds, 0.24% hits. AID 1347120;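 also: potency is read from the fitted curve at half-maximal effect; plate controls were DMSO vehicle for no effect and reference control for full effect; nearly all actives have a fitted effect of over 55% in size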
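Quantitative HTS measuring growth restoration of FUS-toxic yeast. Galactose-induced cells (OD 0.005) were exposed 24hr at 30C to compounds at several concentrations, then absorbance at 600 nm was recorded.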
Abeta rescue: compounds reversing amyloid beta toxicity in yeast; yeast expressing A-beta42, growth rescue, OD600, 48 h; response scale: 0% DMSO, 100% iron-clioquinol control; AID 1347071; 410,000 compounds, 0.063% hits; Potency, µM (highest dose often 46.1 µM), usual class: activators; also: potency is read from the fitted curve at half-maximal effect; nearly all actives have a fitted effect of over 55% in size
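Growth rescue measured by 600 nm absorbance after 48 h yeast culture at 30 C with compound. Values normalized between DMSO and an equimolar ferric chloride plus clioquinol control.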
TDP43 rescue: rescues yeast growth from TDP-43 toxicity | 410,000 compounds, 1.8% hits | TDP-43 expressing yeast growth rescue, BacTiter-Glo, 24 h | Potency, µM (highest dose often 46.1 µM), for inactives: at the highest dose growth rescue (activation), actives largely listed as activators; also: potency is read from the fitted curve at half-maximal effect; % of control where 0% means no effect; nearly all actives have a fitted effect of over 50% in size
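In this qHTS, compounds that restore growth of yeast expressing TDP-43 appear as activators. Cells (OD600=0.02, galactose medium, raffinose-pregrown) are incubated with compound 24 hr at 30 deg C and growth is quantified by BacTiter-Glo.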
Akt phos inh: blocks phosphorylation of Akt; Neuro2A IGF-stimulated pAkt S473 HTRF, 20 min; stronger effect = lower value; 360,000 compounds, 0.32% hits; activity change, % for hits at 50 µM; in the data active = activity change below about -80%; inconclusive = mostly about -51% to -80%; also: % is scaled to controls: 0 for no effect and ±100 for the full control effect
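Single-point screen (50 µM final compound) in Neuro2A cells stimulated 20 min with 6 nM IGF at 37 deg C. After lysis, Ser473-phosphorylated Akt read by HTRF (ex 330 nm, em 615/665 nm) as the 665/615 ratio.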
aSyn yeast inh: rescues yeast growth from alpha-synuclein toxicity; Yeast expressing alpha-synuclein, growth rescue, BacTiter-Glo, 24 h; Potency, µM (doses to about 46.1 µM), inactives show at the highest dose growth rescue (activation), actives largely listed as activators; 370,000 compounds, 0.14% hits; AID 652106; also: potency is read from the fitted curve at half-maximal effect; % of control where 0% means no effect; nearly all actives have a fitted effect of over 65% in size
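Rescue of yeast growth: cells expressing toxic alpha-synuclein, induced in galactose at OD600 0.02, incubated with compound 24 h at 30 C. ATP luminescence quantified growth; inhibitors of toxicity appear as activators.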
* hit, by the source's call; i = inactive; u = inconclusive; x = no result given; ! = not active in a repeat; [ ] = another dose, or the depositor's remark. This is a sample that favours compounds with a hit; in the whole collection about 2.3% have one here. Unless noted, calls follow the shape of the dose curve; as a rule, active = well fitted curve in the direction sought with a large enough effect; inconclusive = small, poorly fitted or top-dose-only effect, or another doubt; inactive = no such curve, though single readings can be large; an effect the other way counts as inactive or inconclusive.

SMILES | FUS suppressor | Abeta rescue | TDP43 rescue | Akt phos inh | aSyn yeast inh
O=C(Nc1ccc2c(c1)OCCO2)C(c1cc2ccccc2o1)N1CCC(Cc2ccccc2)CC1 (configuration not stated) | 16µM* | i | 12% | i | -14%
Clc1ccc(-c2nn3c(-c4cc(-c5ccccc5)n[nH]4)nnc3s2)cc1 | x | x | x | x | 5%
CCCc1cc(=O)[nH]c2nnc(SCC)n12 | i | i | 30% | x | x
CCOc1ccc2nc(SCC(=O)NCc3ccco3)sc2c1 | i | i | 14µM* | i | 0%
O=C(NC(=S)Nc1ccc(Br)cc1)C1CCC1 | i | 5.6µM* | u | i | -10%
COc1cc(C2C(=O)N(C3CCCCC3)CC(=O)N2Cc2ccc(C)cc2)ccc1OC(C)C (configuration not stated) | i | i | -1% | x | x
CCOc1ccc2nc(NC(=O)C3=NN(c4ccccc4)C(=O)CC3)sc2c1 | i | i | 1% | i | 3%
COc1ccc(C(=O)NCc2ccccc2)cc1Br | i | i | u | i | 8%
O=C(NCC(c1ccco1)N1CCc2ccccc21)c1ccccc1F (configuration not stated) | i | i | 7% | i | 2%
O=C1C=C(c2cc(F)ccc2F)C[C@@H](c2ccc(Cl)cc2)C1 | i | i | 20µM* | i | 13%
O=[N+]([O-])c1cccc(N/N=C/c2cccc(O)c2O)c1 | i | i | 13µM* | i | 16%
COc1ccc(C(=O)c2cn(CC(=O)Nc3ccc4c(c3)OCO4)c3ccc(OC)cc3c2=O)cc1 | i | i | 15% | x | x
COc1ccc(-c2onc(C)c2C)cc1S(=O)(=O)Nc1ccc(OC(F)(F)F)cc1 | i | i | 9% | x | x
COc1ccc(NC(=O)CCCn2c(=O)[nH]c3ccccc3c2=O)cc1 | i | i | 1% | -110%* | 3%
O=C(OCn1ncc(Cl)c(Cl)c1=O)c1ccccc1Cl | i | i | 5.6µM* | i | 11%
CCOC(=O)N1CCN(S(=O)(=O)c2ccc(OC)c3ccccc23)CC1 | i | u | 13µM* | i | 0%
Cc1ccccc1Nc1c(-c2ccccn2)nc2c(C)cccn12 | i | 11µM* | -9% | i | -10%
CCOc1ccc(NC(=O)CN2C(=O)C(c3ccc(Cl)cc3)=NC2(C)C)cc1 | i | i | 24% | x | x
COc1ccc(OCC(=O)Nc2cccc(-c3nc4ccccc4o3)c2)cc1 | i | i | 18% | i | -13%
COc1cccc(/C=C/c2ccc3cccc(O)c3n2)c1 | i | u | u | i | 18µM*
c1ccc2c(-c3csc(-c4ccncc4)n3)c[nH]c2c1 | i | i | 4µM* | i | 15%
COc1ccc(Nc2nc3cc(-c4ccsc4)sc3c(=O)n2C)cc1OC | 28µM* | i | u | i | 16%
COC(=O)CSc1ncc(S(=O)(=O)c2ccccc2)c(=O)[nH]1 | i | i | -16% | i | 3%
c1ccc(-c2ccc3[nH]ccc3c2)cc1 | i | i | 13µM* | i | -27%
CN(CC(=O)Nc1ccccc1Br)C(=O)CCSc1ccc(F)cc1 | i | i | 14µM* | i | 12%
SMILES | FUS suppressor | Abeta rescue | TDP43 rescue | Akt phos inh | aSyn yeast inh
COc1ccccc1N1CCN(CCN(C(=O)c2ccc(F)cc2)c2ccccn2)CC1 | i | i | 18% | i | 14µM*!
Cc1cc(C(F)(F)F)n2nc(-c3cnn(C)c3C(F)(F)F)c(Br)c2n1 | i | i | 13µM* | i | 5%
Cc1ccc(-c2cc(-c3n[nH]c(=S)o3)c3ccccc3n2)cc1 | i | i | u | i | -14%
CCn1c(COc2cccc(C)c2)nnc1SCC(=O)Nc1cccc(C(=O)OC)c1 | i | i | 20µM* | i | 6%
COC(=O)CC1Oc2ccc(Cl)cc2-n2cc(-c3ccc(C)cc3)nc21 (configuration not stated) | i | i | -1% | x | x
O=C(NCC(c1ccco1)N1CCc2ccccc21)c1ccccc1Br (configuration not stated) | i | i | 14µM* | i | 13%
COc1ccc2nc(N3CCN(C(=O)c4ccco4)CC3)sc2c1 | i | i | 20µM* | x | x
COc1ccc([C@H]2CC(=O)C=C(c3cc(F)ccc3F)C2)cc1OC | i | i | 22µM* | i | 7%
CC1c2cc3c(cc2CCN1CC(=O)Nc1ccccc1)OCCCO3 (configuration not stated) | i | i | 4% | i | 0%
Cc1ccccc1CNC(=O)c1ccc2ccccc2n1 | i | i | 16µM* | i | 12%
CC1CCN(C(=S)SCc2nc(N)nc(Nc3ccccc3)n2)CC1 | u | 22µM* | u | i | 11%
COc1ccc(C(=O)Nc2nc(-c3nnn(-c4ccc(C(C)C)cc4)c3C)ns2)cc1 | i | i | -1% | x | x
Cc1ccc(CN2CCN(/N=C\C(Br)=C\c3ccccc3)CC2)cc1 | i | i | 13µM* | i | 2%
CCOc1ccccc1N1CCN(C(=O)c2ccc(-c3ccc(OC(C)=O)cc3)cc2)CC1 | u | i | 20µM* | i | 1%
COc1ccc(NC(=O)Cn2c(=O)oc3cc(S(=O)(=O)N4CCC(C)CC4)ccc32)c(OC)c1 | i | i | 5% | x | x
COc1nnc(-c2ccc(N3CCCCC3)c(NC(=O)c3ccccc3Cl)c2)c2ccccc12 | i | i | u | x | x
Cc1ccc2oc(-c3ccc(NC(=O)CCC(=O)O)cc3)nc2c1 | i | i | 3% | x | -8%
CC1CCN(C(=O)Cn2c(SCC(=O)Nc3ccc(F)cc3)nc3ccccc32)CC1 | i | i | 20% | x | x
CCOc1ccc(C2=NC(c3cccs3)=Nc3ccc(C(C)C)cc3N2)cc1 | u | i | 0%[9.22 µM] | x | x
N#CCC(=O)Nc1nc(-c2ccc3c(c2)OCCO3)cs1 | i | i | -1% | i | 10%
COc1ccccc1NC(=O)c1ncoc1-c1ccco1 | i | i | u | x | x
CC(NC(=S)NC1CCCCC1)c1ccccc1 (configuration not stated) | i | u | 18% | i | -11%
O=C(CCC1N=C2c3ccccc3N=C(SCc3ccccc3F)N2C1=O)NCc1ccccc1 (configuration not stated) | i | i | 8% | x | x
Cc1nc(N2CCN(c3ccccc3O)CC2)c2c(-c3ccccc3)csc2n1 | i | i | u | i | 7%
CSc1ccc(CCNC(=O)C(C)n2nc(C)c3sc4ccccc4c3c2=O)cc1 (configuration not stated) | i | i | 18% | x | x
CCc1ccc(NC(=O)c2cc(=O)c3ccc(C)c(C)c3o2)cc1 | i | i | 0% | x | x
CSc1nc2c(sc3ccccc32)c(=O)n1Cc1ccc(C)cc1 | i | i | 25% | x | x
